Shown are actives, neighbours in structure and some others; about 2.1% of the full set was active somewhere.
CF NFkB block – blocks PAF-induced NF-kB reporter in cystic fibrosis cells; KKLEB NF-kB-GFP reporter, GFP fluorescence overnight; inhibition, % at 5 µM; 360,000 compounds, 0.86% hits;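 active = at least 50% inhibition at 5 µM, scaled per plate between neutral and stimulator controls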;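 also: PAF is a Pseudomonas aeruginosa culture filtrate used as stimulus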
HIF-2a block – inhibitors of HIF-2a; 786-0 RCC cells HIF-2a reporter, luciferase luminescence, overnight; AID 624352; 360,000 compounds, 0.72% hits; inhibition, % at 18.8 µM;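 active = inhibition of the luminescence signal of 40% or more relative to plate controls, in a single-dose primary screen at 18.75 µM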
PAX8 inh HTS – lowers PAX8-driven luciferase in RMG-I cells; RMG-I TPO-luciferase reporter, SteadyGlo, 24 h; inhibition, % at 12.6 µM; 360,000 compounds, 1.2% hits;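 active = mean replicate inhibition at least 60% with every replicate also reaching 60%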;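 also: luciferase light reporting Pax8 driven TPO promoter activity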
KKLEB tox – reduces viability of KKLEB cystic fibrosis airway cells | KKLEB CF airway cells viability, ATPlite luminescence, overnight; hits give low values; cells stimulated with P. aeruginosa culture filtrate | activity change (cytotoxicity), % at 5 µM | 360,000 compounds, 0.36% hits;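 active = corrected activity change at or below -50% at 5 µM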
EWS-Fli block – EWS/Fli transcriptional activity inhibition. inhibition, % at 12.6 µM. AID 651661. A673 NR0B1-luciferase reporter, viability-normalised. 350,000 compounds, 0.67% hits;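 active = mean inhibition of at least 50% after viability correction, with every replicate also passing that limit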;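 also: firefly luciferase signal divided by Alamar Blue viability fluorescence both relative to DMSO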
Numbers stand for hits; - = inactive; . = not tested or not shown.

SMILES | CF NFkB block | HIF-2a block | PAX8 inh HTS | KKLEB tox | EWS-Fli block
c1cnc(OCCN2CC2)cn1 | - | - | 87 | - | -
O=C1NC(=S)NC(=O)C1=Cc1ccc(Br)s1 | - | 79 | - | - | -
CC1=C(O)C(=O)C=C2C1=CC=C1C2(C)CCC2(C)C3CC(C)(C(=O)O)CCC3(C)CCC12C (stereo unspecified) | 78.1 | 91.9 | 118.8 | -74.8 | 64.7
O=C(Cc1ccccc1)N1C[C@@H]2[C@H](c3ccccc31)[C@H](CO)N2Cc1ccccc1 | . | . | - | . | -
COc1ccc(C#Cc2ccc([C@@H]3[C@@H](CO)N4CCCCN(C(=O)Cc5ccncc5)C[C@H]34)cc2)cc1 | . | . | - | . | .
O=C(C1CC1)N1C[C@@H]2N[C@H](C1)[C@@H]2c1ccc(-c2ccncc2)cc1 | . | . | 85.0 | . | 80.5
COC(=O)[C@@H]1[C@@H](CO)[C@@H]2Cn3c(ccc(-c4ccncc4)c3=O)[C@H]1N2CCc1ccccc1 | . | . | . | . | -
O=c1[nH]c2ccccc2n1C1CCN(C(c2ccccc2)c2nnnn2-c2ccc3c(c2)OCCO3)CC1 (stereo unspecified) | 84 | - | 81 | -87 | -
COC(=O)[C@@H]1[C@@H](CO)[C@@H]2Cn3c(ccc(-c4ccccc4F)c3=O)[C@H]1N2CC1CCCC1 | . | . | . | . | -
COC1CCC(OC2CC(C3(C)CCC4(CC(O)C(C)C(C(C)/C=C(\C)C(=O)C(C)CC(C)C(=O)O)O4)O3)OC3(OC(C4OC(O)(CO)C(C)CC4C)CC3C)C2C)OC1C (stereo unspecified) | 81.9 | 74.1 | 105.7 | -75.4 | 64.7
O=c1[nH]c2ccccc2n1C1CCN(Cc2ccc(-c3[nH]c4cc5ncnc5cc4nc3-c3ccccc3)cc2)CC1 | . | - | 72.1 | . | -
COc1cc2c3cc1Oc1cc(ccc1O)C[C@@H]1c4c(cc(OC)c(O)c4Oc4ccc(cc4)C[C@H]3N(C)CC2)CCN1C | - | - | - | -66 | -
CN(C)CC#Cc1ccc([C@@H]2[C@H](CO)N3CCCCN(C(=O)Cc4ccccn4)C[C@@H]23)cc1 | . | . | - | . | -
Nc1cc(N2CCNCC2)c([N+](=O)[O-])cc1Cl | - | - | - | - | .
O=c1[nH]c2ccccc2n1C1CCN(C(CCc2ccccc2)c2nnnn2C2CCCC2)CC1 (stereo unspecified) | 84 | - | - | -96 | -
c1ccc2c(N3CCNCC3)cccc2c1 | - | - | - | - | -
CC1(CCO)CC(C)(CCc2ccccc2)OO1 (stereo unspecified) | . | . | - | . | 67
O=C(Cc1ccccn1)N1CCCCN2[C@@H](CO)[C@@H](c3ccc(-c4ccccc4)cc3)[C@@H]2C1 | . | . | - | . | -
C[C@H]1[C@H](OC(=O)CCC(=O)NCc2ccc(C(=O)O)cc2)O[C@@H]2O[C@@]3(C)CC[C@H]4[C@H](C)CC[C@@H]1C24OO3 | - | - | . | - | .
O=C(Cc1ccccc1)N1CCCCN2[C@H](CO)[C@H](c3ccc(C#Cc4ccccc4)cc3)[C@@H]2C1 | . | . | - | . | .
Cc1ccc(N2C(=O)NC(=O)/C(=C/C=C/c3ccco3)C2=O)cc1 | 81 | 64 | - | - | .
CC(=O)O[C@@H]1CC[C@]2(C)C3CC[C@@]4(C)C(C[C@@H](O)[C@@H]4O)C3[C@@H](OC(C)=O)C[C@H]2C1 (stereo partly specified) | - | - | . | - | -
CCCNC(=O)N1[C@@H]2c3ccc(-c4ccccc4OC)c(=O)n3C[C@H]1[C@H](CO)[C@H]2C(=O)OC | . | . | - | . | -
O=C(Cc1ccccn1)N1CCCCN2[C@H](C1)[C@@H](c1ccc(C#Cc3ccccc3)cc1)[C@@H]2CO | . | . | - | . | -
O=C(Cc1cccnc1)N1CCCCN2[C@H](C1)[C@H](c1ccc(/C=C/c3ccccc3)cc1)[C@@H]2CO | . | . | 81 | . | -
SMILES | CF NFkB block | HIF-2a block | PAX8 inh HTS | KKLEB tox | EWS-Fli block
O=C(Cc1ccccn1)N1CCCCN2[C@@H](CO)[C@H](c3ccc(-c4ccccc4F)cc3)[C@@H]2C1 | . | . | 67 | . | -
CCC(C)C1NC(=O)C2CCCN2C(=O)C(CC(C)C)OC(=O)CCNC(=O)C(C)N(C)C(=O)C(C(C)C)N(C)C1=O (stereo unspecified) | - | - | 72.2 | - | -
O=C(O)[C@@H]1[C@@H](CO)[C@@H]2Cn3c(ccc(-c4cccnc4)c3=O)[C@H]1N2C(=O)Nc1cc(F)ccc1F | . | . | . | . | -
O=C(Cc1ccccn1)N1CCCCN2[C@H](C1)[C@@H](c1ccc(-c3ccccc3)cc1)[C@@H]2CO | . | . | - | . | -
CNCCCc1ccccc1 | - | - | - | - | .
NC(Cc1ccc(O)cc1)C(=O)NN=Cc1ccc(N(CCCl)CCCl)cc1 (stereo unspecified) | - | - | - | - | 57
COc1ccc(-n2c(O)c(/C=C3\C=Nc4ccc(Br)cc43)c(=O)[nH]c2=O)c(OC)c1 | - | 45 | - | - | -
CCc1ccc(N2C(=O)NC(=O)/C(=C\C=C\c3ccco3)C2=O)cc1 | - | - | - | - | 71
CC12CC[C@H]3[C@@H](CCC4(O)C[C@H](O)CCC34/C=N/NC(=O)c3ccccc3Cl)C1(O)CCC2C1=CC(=O)OC1 (stereo partly specified) | - | - | - | - | -
O=c1[nH]c2ccccc2n1C1CCN(C(c2nnnn2-c2ccc3c(c2)OCCO3)C2CC2)CC1 (stereo unspecified) | 84 | - | 86 | -87 | -
Cc1ccc(OC(=O)N(C)C[C@@H]2OCc3ccccc3-c3c(n(C)c4ccccc34)C(=O)N([C@H](C)CO)C[C@@H]2C)cc1 | . | . | - | . | .
CC(=O)[C@H]1CCC2C3CC[C@H]4C[C@@H](O)CC[C@]4(C)C3CC[C@@]21C (stereo partly specified) | - | - | - | - | -
O=[N+]([O-])c1ccc(N2CCNCC2)cc1N1CCCCC1 | - | - | 83.1 | - | -
Clc1cccc(N2CCNCC2)c1Cl | - | - | - | -67.1 | .
CCC1C(c2cc(OC)c(OC)c(OC)c2)c2cc3c(cc2OC1N1CCCC1)OCO3 (stereo unspecified) | - | - | . | - | 56
COC(=O)[C@H]1[C@H](CO)[C@H]2Cn3c(ccc(-c4cccc(C(=O)N(C)C)c4)c3=O)[C@@H]1N2C(=O)NC(C)C | . | . | - | . | -
ClCCN(CCCl)c1ccc(-n2cnc3c(Cl)ncnc32)cc1 | - | - | - | - | 55.2

High-throughput results as filed in PubChem BioAssay.
